Drawing on PubChem BioAssay (EPA / NIEHS), this text covers outcome and AC50 for 21 compounds.

Structures are written as SMILES. Active and inactive are the calls of the source. Rule for the calls: active = hit-call score of the fitted dose curve at least 0.9, where 1 is the maximum; inactive = score below 0.9.

Common to all, as to conditions: mRNA level, 48 h; actives raise or lower the signal
Read-out in assay [1]: Cytochrome P450 7A1 (Homo sapiens) (UniProt P22680)
Put plainly: LTEA_HepaRG_CYP7A1: Life Technologies and Expression Analysis (LTEA) Assay for Cytochrome P450 7A1 (CYP7A1) using HepaRG (AID 2283496). The method, boiled down:
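HepaRG cells plated 48 h, then switched to serum-free induction medium and exposed in duplicate for 48 h to 8-point half-log series from 100 uM in 0.5% DMSO. CYP7A1 mRNA by qRT-PCR (TaqMan), normalized to ACTB/GAPDH/POLR2A; bidirectional fit versus DMSO.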

Read-out in assay [2]: Glutathione S-Transferase (GSTA2), GSTA2 (gene 2939)
In words: LTEA_HepaRG_GSTA2: Life Technologies and Expression Analysis (LTEA) Assay for Glutathione S-Transferase (GSTA2) using HepaRG (AID 2283497). The method, boiled down:
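Human HepaRG cells, plated 48 h, then exposed in serum-free induction medium for 48 h to eight half-log concentrations up to 100 uM in 0.5% DMSO, duplicate. GSTA2 mRNA by qRT-PCR, normalized to ACTB/GAPDH/POLR2A; bidirectional fit versus DMSO.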

Read-out in assay [3]: Glutamate-cysteine ligase catalytic (GCLC), GCLC (gene 2729)
In words: LTEA_HepaRG_GCLC: Life Technologies and Expression Analysis (LTEA) Assay for Glutamate-cysteine ligase catalytic (GCLC) using HepaRG (AID 2283498). The method, boiled down: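 Differentiated human HepaRG cells, plated 48 h then switched to serum-free induction medium, were exposed in duplicate for 48 h to 8 half-log concentrations topping at 100 uM in 0.5% DMSO. GCLC mRNA was quantified by qRT-PCR against ACTB, GAPDH and POLR2A.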

Read-out in assay [4]: growth arrest and DNA damage 45 (GADD45G), GADD45G (gene 10912)
Put plainly: LTEA_HepaRG_GADD45G: Life Technologies and Expression Analysis (LTEA) Assay for growth arrest and DNA damage 45 (GADD45G) using HepaRG (AID 2283499). The method, boiled down:
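Differentiated human HepaRG cells, 48 h post-plating, exposed 48 h in serum-free induction medium to 8 half-log concentrations (top 100 uM, 0.5% DMSO) in duplicate. GADD45G mRNA measured by Fluidigm TaqMan qRT-PCR, normalized to ACTB, GAPDH, POLR2A; bidirectional fit versus DMSO.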

Read-out in assay [5]: Glutamate-cysteine ligase regulatory (GCLM), GCLM (gene 2730)
Put plainly: LTEA_HepaRG_GCLM: Life Technologies and Expression Analysis (LTEA) Assay for Glutamate-cysteine ligase regulatory (GCLM) using HepaRG (AID 2283500). The method, boiled down:
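Differentiated HepaRG cells exposed 48 h in serum-free induction medium to eight half-log concentrations up to 100 uM (0.5% DMSO). GCLM mRNA by TaqMan qRT-PCR, normalized to ACTB, GAPDH and POLR2A; bidirectional fit versus DMSO.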

Read-out in assay [6]: Glutathione S-transferase M3 (GSTM3), GSTM3 (gene 2947)
Put plainly: LTEA_HepaRG_GSTM3: Life Technologies and Expression Analysis (LTEA) Assay for Glutathione S-transferase M3 (GSTM3) using HepaRG (AID 2283501). The method, boiled down:
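Differentiated human HepaRG cells were exposed in duplicate for 48 h in serum-free induction medium, 8 points from 100 uM top in half-log steps, 0.5% DMSO. GSTM3 mRNA was measured by TaqMan qRT-PCR, normalized to ACTB, GAPDH and POLR2A; bidirectional fit versus DMSO.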

Read-out in assay [7]: Heat shock 70 kDa protein 1 (HSPA1A), gene 3303
In words: LTEA_HepaRG_HSPA1A: Life Technologies and Expression Analysis (LTEA) Assay for Heat shock 70 kDa protein 1 (HSPA1A) using HepaRG (AID 2283502). The method, boiled down: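 Human HepaRG cells in serum-free induction medium were exposed in duplicate for 48 h to 8 half-log concentrations, highest 100 uM, in 0.5% DMSO. HSPA1A mRNA read by TaqMan qRT-PCR, normalized to ACTB, GAPDH, POLR2A, fitted bidirectionally against DMSO.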

Read-out in assay [8]: Hypoxia-inducible factor 1-alpha (Homo sapiens) (UniProt Q16665)
Put plainly: LTEA_HepaRG_HIF1A: Life Technologies and Expression Analysis (LTEA) Assay for Hypoxia-inducible factor 1 (HIF1A) Trancription factor using HepaRG (AID 2283503). The method, boiled down:
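Differentiated HepaRG cells in serum-free induction medium exposed 48 h, in duplicate, to 8-point half-log series from 100 uM in 0.5% DMSO. HIF1A mRNA measured by TaqMan qRT-PCR, normalized to ACTB/GAPDH/POLR2A, fitted bidirectionally versus DMSO.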

Read-out in assay [9]: 3-Hydroxy-3-Methylglutaryl-CoA Synthase 2 (HMGCS2), HMGCS2 (gene 3158)
Put plainly: LTEA_HepaRG_HMGCS2: Life Technologies and Expression Analysis (LTEA) Assay for 3-Hydroxy-3-Methylglutaryl-CoA Synthase 2 (HMGCS2) using HepaRG (AID 2283504). The method, boiled down: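 Human HepaRG cells in serum-free induction medium were exposed in duplicate for 48 h to 8-point half-log series from 100 uM top in 0.5% DMSO. HMGCS2 mRNA measured by TaqMan qRT-PCR, normalised to ACTB, GAPDH, POLR2A; bidirectional fit versus DMSO.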

Read-out in the next assay: HGF (gene 3082)
Put plainly: LTEA_HepaRG_HGF: Life Technologies and Expression Analysis (LTEA) Assay for Hepatocyte Growth Facto (HGF) using HepaRG (AID 2283505). The method, boiled down: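 Differentiated HepaRG cells in serum-free induction medium exposed 48 h in duplicate, 8 half-log concentrations from 100 uM in 0.5% DMSO. HGF mRNA by qRT-PCR, normalised to ACTB, GAPDH, POLR2A; bidirectional fitting.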

Chain of Hypoxia-inducible factor 1-alpha (Homo sapiens) (Q16665 whole entry, looked up): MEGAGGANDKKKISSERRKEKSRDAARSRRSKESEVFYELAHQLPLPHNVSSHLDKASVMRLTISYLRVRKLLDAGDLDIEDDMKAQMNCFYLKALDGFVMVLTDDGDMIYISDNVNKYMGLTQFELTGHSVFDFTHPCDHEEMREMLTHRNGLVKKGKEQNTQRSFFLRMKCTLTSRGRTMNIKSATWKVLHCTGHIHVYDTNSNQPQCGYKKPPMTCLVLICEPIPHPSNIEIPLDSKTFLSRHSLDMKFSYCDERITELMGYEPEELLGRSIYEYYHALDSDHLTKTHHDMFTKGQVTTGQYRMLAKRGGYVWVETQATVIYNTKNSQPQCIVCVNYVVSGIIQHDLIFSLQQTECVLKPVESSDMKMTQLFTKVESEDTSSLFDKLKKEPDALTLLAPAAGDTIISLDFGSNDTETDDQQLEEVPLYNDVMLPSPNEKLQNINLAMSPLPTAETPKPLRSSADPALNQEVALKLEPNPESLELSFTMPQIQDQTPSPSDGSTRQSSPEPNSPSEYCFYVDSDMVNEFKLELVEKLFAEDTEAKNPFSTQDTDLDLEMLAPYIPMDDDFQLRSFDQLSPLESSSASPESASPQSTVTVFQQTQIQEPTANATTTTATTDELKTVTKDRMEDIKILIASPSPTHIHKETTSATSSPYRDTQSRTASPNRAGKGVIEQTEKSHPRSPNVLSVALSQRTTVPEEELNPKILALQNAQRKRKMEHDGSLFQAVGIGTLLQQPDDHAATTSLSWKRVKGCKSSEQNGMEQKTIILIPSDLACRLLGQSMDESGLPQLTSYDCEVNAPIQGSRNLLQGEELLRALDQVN

As for `COc1cc(C=O)ccc1O`, the outcome in assay [1], in [2], in [3], in assay [4], in assay [5] and in assay [6] was inactive. The compound was called inactive (in assay [7]; in assay [8]; in [9]; with HGF (gene 3082)).

As to `Cc1cc(NC(=O)C(=O)O)cc(C)c1Oc1ccc(O)c2c1CCC2`, the concentration at half-maximal activity (AC50) in assay [1] was 0.229 µM (active); in assay [2], 75.6 µM (active); in assay [8] it was 0.021 µM (active); in [9], 0.00423 µM (active). For the same compound, the call (in assay [3]; in assay [4]; in assay [5]; in assay [6]; in [7]; in the assay with HGF (gene 3082)) was inactive.

Take `OC[C@@H](O)[C@@H](O)[C@H](O)[C@H](O)CO`: the outcome in assay [1], in assay [2], in assay [3], in assay [4], in assay [5] and in assay [6] was inactive. Also, the result (in [7]; in [8]; in [9]; with HGF (gene 3082)) was inactive.

Turning to `O=C(N[C@@H](Cc1ccccc1)[C@@H](O)C(=O)N1C[C@@H](O)[C@@H](O)C1)c1cc2cc(Cl)ccc2[nH]1`, the outcome in [1], in [3], in [4], in assay [5], in assay [6] and in assay [7] was inactive. In addition, the result (in assay [8]; with HGF (gene 3082)) was inactive. The figures for the concentration at half-maximal activity (AC50) in [2] and in [9] were 81.7 µM (active) and 89 µM (active), respectively.

Turning to `COC(=O)c1ccc(O)cc1`, the call in [1], in [2], in [3], in assay [4], in assay [5] and in assay [6] was inactive. The call (in [7]; in assay [8]; in [9]; in the assay with HGF (gene 3082)) was inactive.

In the case of `CCc1c(C(=O)NN2CCCCC2)nn(-c2ccc(Cl)cc2Cl)c1-c1ccc(Br)cc1`, the AC50 in assay [1] is 37.6 µM (active); in [2] it was 31.7 µM (active); in assay [3], 50 µM (active); in assay [4] it was 41.6 µM (active); in [5], 50 µM (active); in assay [7], 86.3 µM (active). The values for the AC50 (in assay [8]; in [9]; with HGF (gene 3082)) were 86.6 µM (active), 23.7 µM (active) and 90.4 µM (active), respectively. The compound was called inactive in assay [6].

Take `CC(C)c1ccc(C(=O)N=C(N)N)cc1S(C)(=O)=O`: the compound was classed as inactive in assay [1], in assay [2], in assay [4], in assay [8] and in [9]. The AC50 is 0.336 µM (active) in assay [3]; 0.441 µM (active) in assay [5]; 446 nM (active) in assay [6]; 7.39 µM (active) in assay [7]; 7.39 µM (active) with HGF (gene 3082).

`Nc1ccc2c(c1)C(=O)c1ccccc1C2=O`: the AC50 is 8.9 µM (active) in assay [1]; 10.2 µM (active) in [2]; 3.17 µM (active) in assay [4]; 10.1 µM (active) in assay [5]; 16.5 µM (active) in assay [9]. Moreover, the outcome (in [3]; in [6]; in [7]; in assay [8]; in the assay with HGF (gene 3082)) was inactive.

Regarding `COCCOCCOC`, the compound was called inactive in assay [1], in assay [2], in assay [4], in assay [7] and in assay [9]. In addition, the AC50 in [3] was 2.1 µM (active); in assay [5], 0.925 µM (active); in assay [6] it was 2140 nM (active); in [8], 9.92 µM (active); in the assay with HGF (gene 3082), 1.5 µM (active).

With `CCCCC(CC)COC(=O)CC(C(=O)OCC(CC)CCCC)S(=O)(=O)O` (stereo not given), the AC50 in assay [1] is 92 µM (active); in assay [2] it was 82.2 µM (active); in assay [3] it was 94.6 µM (active); in assay [4], 87 µM (active); in [5] it was 79.7 µM (active); in assay [7], 38.1 µM (active). Also, in assay [9], the AC50 was 79.6 µM (active). Besides, the outcome (in [6]; in assay [8]; in the assay with HGF (gene 3082)) was inactive.

On to `CN1CCCC1=O`, for which the outcome in assay [1], in assay [2], in [3], in assay [4], in assay [5] and in [6] was inactive. For the same compound, the compound was called inactive (in assay [7]; in assay [8]; in assay [9]; with HGF (gene 3082)).

Take `COc1ccc(C)cc1N`: the result in assay [1], in assay [2], in assay [3], in assay [4], in assay [5] and in [6] was inactive. Besides, the outcome (in assay [7]; in assay [8]; in assay [9]; in the assay with HGF (gene 3082)) was inactive.

For the compound `NC(=O)Cn1c(=O)cc(CCN2CCN(c3nccc4sccc34)CC2)c2ccc(F)cc21`, the AC50 in [1] is 21.5 µM (active); in assay [2], 50 µM (active); in assay [4] it was 83.8 µM (active); in [7], 21.9 µM (active); in assay [8], 13.1 µM (active); in [9], 50 µM (active). Besides, the result (in assay [3]; in assay [5]; in assay [6]; with HGF (gene 3082)) was inactive.

On to `Cc1cc(=O)[nH]c(=S)[nH]1`, for which the compound was called inactive in [1], in [2], in [3], in [4], in assay [5] and in assay [6]. Further, the result (in [7]; in assay [8]; in [9]; with HGF (gene 3082)) was inactive.

`CCCCCCCCCCCCCO`: the compound was classed as inactive in assay [1], in [2], in [3], in assay [4], in [5] and in assay [6]. Moreover, the compound was called inactive (in assay [7]; in assay [8]; in [9]; in the assay with HGF (gene 3082)).

As to `COc1cc(S(=O)(=O)O)c(C)cc1N=Nc1c(O)ccc2cc(S(=O)(=O)O)ccc12`, the compound was called inactive in [1], in [2], in assay [3], in assay [4], in assay [5] and in [6]. Further, the result (in assay [7]; in assay [8]; in assay [9]; in the assay with HGF (gene 3082)) was inactive.

`CC1(C)CC(N=C=O)CC(C)(CN=C=O)C1` (stereo not given): the result in assay [1], in assay [2], in [3], in [4], in assay [5] and in assay [6] was inactive. Besides, the compound was classed as inactive (in assay [7]; in assay [8]; in assay [9]; in the assay with HGF (gene 3082)).

As for `Cc1ccc(Cl)cc1`, the compound was classed as inactive in assay [1], in [2], in assay [3], in assay [4], in [5] and in [6]. The result (in assay [7]; in assay [8]; in assay [9]; with HGF (gene 3082)) was inactive.

As for `CCCCCCCCCCCCCCCCCC(=O)O`, the compound was called inactive in [1], in assay [2], in [3], in [4], in assay [5] and in [6]. Besides, the compound was called inactive (in assay [7]; in assay [8]; in assay [9]; with HGF (gene 3082)).

Turning to `COc1ccc2c(c1)c(CC(=O)O)c(C)n2C(=O)c1ccc(Cl)cc1`, the compound was classed as inactive in assay [1], in assay [2], in assay [3], in [4], in [5] and in assay [6]. Moreover, the compound was called inactive (in [7]; in assay [8]; in assay [9]; with HGF (gene 3082)).

For the compound `C1CCC(SSC2CCCCC2)CC1`, the result in assay [1], in assay [2], in [3], in [4], in [5] and in [6] was inactive. The outcome (in [7]; in assay [8]; in assay [9]; with HGF (gene 3082)) was inactive.
